Measurements published in PubChem BioAssay (NCATS).
Where “and” joins values, the source holds several entries; their conditions need not be identical. Equal entries are not always repeated. Records with an inconclusive call do not appear. A number with no mark means an inactive call. Calls of active or inactive are those of the source. Calls follow the shape of the dose curve; as a rule, active = well fitted curve in the direction sought with a large enough effect; inconclusive = small, poorly fitted or top-dose-only effect, or another doubt; inactive = no such curve, though single readings can be large; an effect the other way counts as inactive or inconclusive.
% is scaled to controls: 0 for no effect and ±100 for the full control effect.

Experiment: Primary qHTS for inhibitors of nuclear receptor binding SET domain protein 2 (NSD2) in an isogenic RCH-ACV NSD2 p.E1099K mutant (9B) (AID 1645876); also: nearly all actives have a fitted effect of over 70% in size; also: potency is read from the fitted curve at half-maximal effect
Settings: RCH-ACV NSD2 E1099K (9B) viability, CellTiter-Glo, 72 h; series mostly up to 44.9 µM; activity change, negative = viability loss: at the top concentration
For CCOC(=O)C1=C(N)Oc2ccc(Br)cc2C1C(C#N)C(=O)OCC (stereo not given), the Potency was “inactive”. For CC(C)(C)c1cc(C(=O)O)c(NC(=O)Nc2ccc3[nH]ncc3c2)s1, the Potency was “inactive”. For COc1ccc2c(Oc3ccc(NC(=O)c4c(C)n(CC(C)(C)O)n(-c5ccccc5)c4=O)cc3F)ccnc2c1, the Potency was 11.5 µM (active). With CCS(=O)(=O)N1CC(CC#N)(n2cc(-c3ncnc4[nH]ccc34)cn2)C1 the Potency was 18.6 µM (active). In the case of CC(C)=CC[C@@H](O)C1=CC(=O)c2c(O)ccc(O)c2C1=O, the Potency is reported as 23.5 µM (active). With O=C1C[C@@H](c2ccc(O)cc2)Oc2cc(O)cc(O)c21 the “activity change, negative = viability loss” value was -22.6%. For COc1cc2c(cc1OC)CN(CCc1ccc(NC(=O)c3cc(OC)c(OC)cc3NC(=O)c3cnc4ccccc4c3)cc1)CC2, the Potency was “inactive”. In the case of Cc1nc(N)sc1-c1ccnc(Nc2ccc(N3CCOCC3)cc2)n1, the Potency is reported as 409 nM (active) and 590 nM (active). With CC1(C)CCC2=C(O1)c1ccccc1C(=O)C2=O the Potency was 13.2 µM (active). For CC(C(=O)O)c1ccc(-c2ccccc2)c(F)c1 (stereo not given), the “activity change, negative = viability loss” value was -1.38%. With CC(C)n1nc(-c2ccc3oc(N)nc3c2)c2c(N)ncnc21 the Potency was 36.5 nM (active) and 29.5 nM (active). With COc1cc2ncnc(-n3nc(-c4ccccn4)nc3N)c2cc1OC the Potency was 1.59 µM (active). For COc1ccc(-c2cc(=O)c3c(O)cc(O)cc3o2)cc1O, the Potency was 11.8 µM (active). In the case of COc1cccc(-c2cc(=O)c3ccccc3o2)c1N, the Potency is reported as “inactive”. For O=C1C(Cl)=C(NCCN2CCOCC2)C(=O)c2ncccc21, the Potency was 7.42 µM (active). In the case of CC(C)(C)NC(=O)Nc1cccc(Nc2ncc(F)c(NC(C)(C)CO)n2)c1, the Potency is reported as 5.78 µM (active). With N[C@H](CSC(c1ccccc1)(c1ccccc1)c1ccccc1)C(=O)O the “activity change, negative = viability loss” value was -5.14%. With CNC(=O)c1ccc2cc(C3(O)CCn4cncc43)ccc2c1 (stereo not given) the “activity change, negative = viability loss” value was -4.12%. For Cc1ccn(-c2ccc(-c3ncco3)cc2)c(=O)c1-c1ccc2nc(N)ncc2c1, the Potency was 5.9 µM (active). With O=C(O)c1cc(O)c2c(c1)C(=O)c1cccc(O)c1C2=O the “outcome” value was “inactive”. In the case of COc1cc(NC(=O)c2ccc(-c3ccc(Cl)cc3)o2)cc(OC)c1, the “activity change, negative = viability loss” value is reported as -22%. For O=C(CCN1CCN(C(=O)OCc2cc(Cl)cc(Cl)c2)CC1)c1ccc2[nH]c(=O)oc2c1, the Potency was 18.6 µM (active). In the case of COC1CCC(N(C(=O)C2CCC(C)CC2)c2cc(C3=CCCCC3)sc2C(=O)O)CC1 (stereo not given), the “activity change, negative = viability loss” value is reported as -9.93%. With CC1CCC(C(=O)N(c2cc(C#CC(C)(C)C)sc2C(=O)O)C2CCC(O)CC2)CC1 (stereo not given) the Potency was 20.9 µM (active).

Experiment: Primary qHTS for inhibitors of nuclear receptor binding SET domain protein 2 (NSD2) in an RCH-ACV wild type WT cells (2C) (AID 1645877); also: nearly all actives have a fitted effect of over 70% in size; also: potency is read from the fitted curve at half-maximal effect
Settings: RCH-ACV (leukaemia line) NSD2 WT (2C) viability, CellTiter-Glo, 72 h; series mostly up to 44.9 µM; activity change, negative = cell killing: at the top concentration
In the case of Cn1c(N2CCCCS2(=O)=O)nc(C(=O)NCc2ccc(F)cc2)c(O)c1=O, the “activity change, negative = cell killing” value is reported as -24.7%. In the case of COc1cc(Nc2ncc(F)c(Nc3ccc4c(n3)NC(=O)C(C)(C)O4)n2)cc(OC)c1OC, the Potency is reported as 1.03 µM (active) and 5.17 µM (active). For COC(=O)[C@@H]1[C@H]2C[C@H]3c4[nH]c5ccccc5c4CCN3C[C@@H]2CC[C@@H]1O, the “activity change, negative = cell killing” value was -0.469%. In the case of O=C(NC1CCOCC1)c1ccc(-c2cc(-c3cn[nH]c3-c3ccccn3)ccn2)cc1, the “activity change, negative = cell killing” value is reported as 4.67%. With Cc1ccc(Nc2cc(-c3cccc(N4C(=O)c5ccccc5C4=O)c3)ncn2)cc1NS(C)(=O)=O the Potency was 18.6 µM (active). For NC(=O)c1cccc(-c2cc(Nc3ccc(OC(F)(F)F)cc3)ncn2)c1, the Potency was 23 µM (active) and 13.2 µM (active). For CCOC(=O)C1=C(N)Oc2ccc(Br)cc2C1C(C#N)C(=O)OCC (stereo not given), the Potency was “inactive”. For CC(C)(C)c1cc(C(=O)O)c(NC(=O)Nc2ccc3[nH]ncc3c2)s1, the Potency was “inactive”. In the case of CCS(=O)(=O)N1CC(CC#N)(n2cc(-c3ncnc4[nH]ccc34)cn2)C1, the Potency is reported as 16.6 µM (active). With COc1cc2c(cc1OC)CN(CCc1ccc(NC(=O)c3cc(OC)c(OC)cc3NC(=O)c3cnc4ccccc4c3)cc1)CC2 the “activity change, negative = cell killing” value was -14.1%. With Cc1nc(N)sc1-c1ccnc(Nc2ccc(N3CCOCC3)cc2)n1 the Potency was 459 nM (active) and 468 nM (active). With CC1(C)CCC2=C(O1)c1ccccc1C(=O)C2=O the Potency was 9.34 µM (active). With COc1cc2ncnc(-n3nc(-c4ccccn4)nc3N)c2cc1OC the Potency was 2.52 µM (active). With COc1cccc(-c2cc(=O)c3ccccc3o2)c1N the Potency was “inactive”. With CC(C)(C)NC(=O)Nc1cccc(Nc2ncc(F)c(NC(C)(C)CO)n2)c1 the Potency was 2.63 µM (active). For COC1CCC(N(C(=O)C2CCC(C)CC2)c2cc(C3=CCCCC3)sc2C(=O)O)CC1 (stereo not given), the “activity change, negative = cell killing” value was -6.16%. With CC1CCC(C(=O)N(c2cc(C#CC(C)(C)C)sc2C(=O)O)C2CCC(O)CC2)CC1 (stereo not given) the Potency was 16.6 µM (active).

Experiment: NCATS anti-infectives library activity on HEK293 viability as a counter-qHTS vs the C. elegans viability qHTS (AID 1745854);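 also: HEK293 cells exposed to compounds for 24 hr before the viability read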
Settings: HEK293 viability counter-screen; series mostly up to 41.8 µM; activity change, negative = cytotoxicity: at the top concentration
Summary of the method: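 Cytotoxicity in human HEK293 cells is measured by ATP-dependent CellTiter-Glo luminescence following a 24 hr incubation with titrated library compounds at 37C. Top final concentration is 41.7 uM.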
With Cn1c(N2CCCCS2(=O)=O)nc(C(=O)NCc2ccc(F)cc2)c(O)c1=O the “activity change, negative = cytotoxicity” value was -8.5%. In the case of O=C(O)CCC1CCC(c2cc(F)ccc2F)(S(=O)(=O)c2ccc(Cl)cc2)CC1 (stereo not given), the “activity change, negative = cytotoxicity” value is reported as -9.9%. With CCS(=O)(=O)N1CC(CC#N)(n2cc(-c3ncnc4[nH]ccc34)cn2)C1 the “activity change, negative = cytotoxicity” value was 8.82%. In the case of CC1CCC(C(=O)N(c2cc(C#CC(C)(C)C)sc2C(=O)O)C2CCC(O)CC2)CC1 (stereo not given), the “activity change, negative = cytotoxicity” value is reported as -2.37%.
